# Results filed as inconclusive are left out. Entries that show only a call come without a potency. Active and inactive are the calls of the source. Unless noted, calls come from the whole dose curve; as a rule, active = well fitted curve in the direction sought with a large enough effect; inconclusive = small, poorly fitted or top-dose-only effect, or another doubt; inactive = no such curve, though single readings can be large; an effect the other way counts as inactive or inconclusive.
# How the values were obtained:
# [1] = Confirmation and Secondary Assay for Modulators of Hemoglobin Beta Chain Splicing at IVS2 654 locus (AID 910);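 note: HeLa cells stably carrying EGFP split by mutant beta-globin IVS2-654 intron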
# How it was run: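 HeLa cells stably expressing EGFP interrupted by β-globin IVS2-654 intron, seeded overnight in Opti-MEM/2% FCS, then treated 2 days at 37 °C. Restored splicing read as total peak GFP intensity per well by laser scanning cytometry (488 nm excitation, 500–520 nm emission); 500 nM antisense PNA as control.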
# [2] = Confirmation and Secondary Assay for Modulators of Hemoglobin Beta Chain Splicing at IVS2 705 locus (AID 930);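 note: HeLa cells stably expressing the EGFP-705 splicing reporter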
# How it was run: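 HeLa cells stably carrying EGFP interrupted by mutant beta-globin IVS2-705 intron (CMV-driven) were seeded at 500 cells/well, treated next day with compound for 2 days at 37C; corrected splicing restores EGFP, read as total peak GFP intensity per well.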
# [3] = qHTS Assay for Lipid Storage Modulators (AID 1519; calls by dose curve); details: Drosophila S3 cells, BODIPY lipid droplet/cell ratio, laser cytometry, cells loaded with oleic acid
# How it was run: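 Cells seeded at 5,000 per well were treated with compounds over a concentration series and loaded with oleic acid (400 uM, as added). Lipid droplet fluorescence (488 nm excitation, 500-530 nm channel) was read by laser-scanning cytometry and normalized to 20 uM Triacsin C.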
# [4] = target: Furin (Homo sapiens) (UniProt P09958); assay: Furin counterscreen qHTS for Zika virus inhibitors (AID 1347149);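 note: purified recombinant full-length human furin enzyme at 5 nM; fluorescence gain from furin cutting a BOC-RVRR-AMC peptide substrate over 15 min; top concentration of the series differs between compounds; nearly all actives have a fitted effect of over 70% in size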
# Sequence of Furin (Homo sapiens) (P09958 whole entry, looked up): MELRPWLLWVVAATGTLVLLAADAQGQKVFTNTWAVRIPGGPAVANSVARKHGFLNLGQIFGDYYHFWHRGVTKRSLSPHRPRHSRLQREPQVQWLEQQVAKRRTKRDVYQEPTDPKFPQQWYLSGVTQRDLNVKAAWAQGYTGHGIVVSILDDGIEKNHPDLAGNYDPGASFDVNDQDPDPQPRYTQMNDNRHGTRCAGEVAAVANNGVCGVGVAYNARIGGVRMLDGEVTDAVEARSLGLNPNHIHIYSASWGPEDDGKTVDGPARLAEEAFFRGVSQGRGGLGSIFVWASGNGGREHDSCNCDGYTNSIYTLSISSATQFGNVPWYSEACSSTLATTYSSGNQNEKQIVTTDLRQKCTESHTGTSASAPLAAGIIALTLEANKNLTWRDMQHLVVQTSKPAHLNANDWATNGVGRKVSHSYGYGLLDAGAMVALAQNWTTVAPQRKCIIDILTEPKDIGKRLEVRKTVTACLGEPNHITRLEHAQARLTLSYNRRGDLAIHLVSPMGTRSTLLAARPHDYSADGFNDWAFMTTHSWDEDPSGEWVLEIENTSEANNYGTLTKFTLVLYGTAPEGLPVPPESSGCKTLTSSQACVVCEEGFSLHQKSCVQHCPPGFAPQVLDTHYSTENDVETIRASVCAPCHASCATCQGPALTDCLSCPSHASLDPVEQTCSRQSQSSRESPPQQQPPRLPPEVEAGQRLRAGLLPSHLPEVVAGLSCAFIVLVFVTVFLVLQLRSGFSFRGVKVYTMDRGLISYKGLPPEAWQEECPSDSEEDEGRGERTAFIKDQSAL
# How it was run: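 Fluorogenic cleavage of BOC-RVRR-AMC (2 microM final, Km ~15 µM) was monitored (ex 340, em 450 nm) at 37C after 15 min RT preincubation of 5 nM furin with compounds in HEPES pH 7.0 buffer with CaCl2 and Triton X-100. Percent inhibition was fitted to a 4-parameter Hill curve.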
# [5] = Confirmatory screen GU Rhodamine qHTS for Zika virus inhibitors qHTS (AID 1347157); note: potency is the fitted concentration of half-maximal effect; nearly all actives have a fitted effect of over 70% in size
# How it was run: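 Compounds, tested up to 114 microM, were incubated for 15 minutes with 25 nM unlinked NS2B-NS3 protease at pH 8.0. Cleavage of 1.5 microM Rhodamine110 substrate was then followed by fluorescence for 15 minutes.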
# [6] = ZIKV-mCherry secondary qHTS for Zika virus inhibitors (AID 1347158); note: top concentration of the series differs between compounds
# How it was run: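 Vero cells (5,000/well) were given compound, then infected with ZIKV-mCherry at MOI 1 for 48–72 h at 37 °C. After PFA fixation and Hoechst staining, imaging gave percent mCherry-positive cells. The positivity threshold was RFU above 450, 3 SD over negative controls.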
# [7] = system: Zika virus NS2B-NS3 protease (linked construct); assay: Primary screen NINDS Rhodamine qHTS for Zika virus inhibitors (AID 1347160); note: potency is the fitted concentration of half-maximal effect; nearly all actives have a fitted effect of over 55% in size
# How it was run: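 Purified NS2B-NS3 protease with the NS2B hydrophilic domain joined by a flexible linker (25 nM) in 10 mM Tris-HCl pH 8.0, 0.01% Tween 20, preincubated 15 min at RT with compound; Rhodamine110 peptide substrate 1.5 µM; fluorescence change over 15 min; 4-parameter Hill fit.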
# [8] = Confirmatory screen NINDS Rhodamine qHTS for Zika virus inhibitors (AID 1347161); note: potency is the fitted concentration of half-maximal effect; nearly all actives have a fitted effect of over 60% in size
# How it was run: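 Rhodamine110-peptide cleavage (1.5 µM substrate) by 25 nM linked NS2B-NS3 enzyme at pH 8.0 (Tris, Tween 20), after 15 min RT preincubation with compounds; 15-min fluorescence change normalized to controls and Hill-fitted.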
# [9] = system: Zika virus NS2B-NS3 protease (linked); assay: 384 well plate NINDS AMC confirmatory qHTS for Zika virus inhibitors (AID 1347163); note: potency is the fitted concentration of half-maximal effect; nearly all actives have a fitted effect of over 50% in size
# How it was run: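 Linked NS2B-NS3 protease (final 5 nM, 30 nM or 60 nM) was preincubated with compounds (final up to 1 mM) for ~15 minutes. Ac-VKTGKR-AMC substrate (final 30 microM) then reacted for 25 minutes at room temperature in the dark. Fluorescence (ex 355/em 460 nm) was normalized to no-enzyme and no-inhibitor controls.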
# [10] = system: Zika virus NS2B-NS3 protease (linked construct); assay: 384 well plate NINDS Rhodamine confirmatory qHTS for Zika virus inhibitors (AID 1347164);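 note: fluorescence from protease cleavage of Ac-LKRR-rhodamine 110 substrate; potency is the fitted concentration of half-maximal effect; nearly all actives have a fitted effect of over 65% in size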
# How it was run: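 Linked NS2B-NS3 protease (final 5, 30 or 60 nM) preincubated ~15 minutes with compounds, then 10 microM Ac-LKRR-Rhodamine 110 added. Fluorescence (485/538 nm) read after 25 minutes at room temperature, normalized to no-enzyme and no-inhibitor controls.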
# [11] = OV-KATE Cancer Cell Toxicity qHTS against the NCATS CANVASS Library (AID 1347345)
# How it was run: (§1)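 Cells were seeded at 1000 per well, allowed 4 h at 37 degrees C/5% CO2, then pin-treated with an 11-point compound series. After 72 h, viability was read as CellTiter-Glo luminescence following 15min at room temperature.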
# [12] = HPAF-II Cancer Cell Toxicity qHTS against the NCATS CANVASS Library (AID 1347346); note: nearly all actives have a fitted effect of over 55% in size
# How it was run: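 HPAF-II cells at 1000 cells/well were treated with an 11-point concentration series for 72 hours at 37 degrees C. Viability read by CellTiter-Glo luminescence.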
# [13] = OV-SAHO Cancer Cell Toxicity qHTS against the NCATS CANVASS Library (AID 1347348); note: nearly all actives have a fitted effect of over 55% in size
# How it was run: as §1
# [14] = A2780 Cisplatin Sensitive Ovarian Cancer Cell Toxicity qHTS against the NCATS CANVASS Library (AID 1347353); note: nearly all actives have a fitted effect of over 60% in size
# How it was run: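 A2780 cells, 750/well, settled 4 h at 37 °C, then treated with an 11-point compound series for 72 h. Viability was read as ATPLite luminescence after 10 min at room temperature, with bortezomib as control.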
# [15] = UWB1.289-WTBRCA1 Cancer Cell Toxicity qHTS against the NCATS CANVASS Library (AID 1347354)
# How it was run: (§2)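 Cells at 1000/well were given compound 4 h after plating in an 11-point series. Viability was read by CellTiter-Glo luminescence after 72 h at 37 degrees C.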
# [16] = HEK-293 Cancer Cell Toxicity qHTS against the NCATS CANVASS Library (AID 1347355); note: nearly all actives have a fitted effect of over 65% in size
# How it was run: as §2
# [17] = HPAF-II 24hr Apoptosis Induction qHTS against the NCATS CANVASS Library (AID 1347356)
# How it was run: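 HPAF-II cells (500/well) exposed to compounds in 11-point series for 24 h at 37 degrees C; caspase-3/7 activity read by Caspase-Glo luminescence after 15 min at room temperature. Doxorubicin titration as control.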
# [18] = HEK293 18hr Apoptosis Induction qHTS against the NCATS CANVASS Library (AID 1347357)
# How it was run: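 HEK293 cells (500/well, DMEM + 10% FBS) treated with an 11-point series for 18 h at 37 degrees C. Caspase-3/7 activity read by Caspase-Glo luminescence after 15 min at room temperature.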
# [19] = HPAF-II 12hr Apoptosis Induction qHTS against the NCATS CANVASS Library (AID 1347358)
# How it was run: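 HPAF-II cells, 500/well in DMEM + 10% FBS, exposed 12 hours at 37 degrees C to compound (11-point). Caspase-Glo 3/7 added for 15 min at room temperature; luminescence reflects caspase-3/7 activity.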
# [20] = HEK293 24hr Apoptosis Induction qHTS against the NCATS CANVASS Library (AID 1347359)
# How it was run: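 HEK293 cells, 500 per well, exposed to an 11-point compound series for 24 hours at 37 degrees C. Caspase 3/7 activity read by Caspase-Glo luminescence (DEVD substrate) after 15 min at room temperature.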
smiles,measurement,setting,value
O=C(OC1Cc2c(O)cc(O)cc2OC1c1cc(O)c(O)c(O)c1)c1cc(O)c(O)c(O)c1 (configuration not stated),outcome,[1],inactive
same,outcome,[2],inactive
same,"activity change, negative = inhibition",[3]; at 57.5 µM (top of the series),7.9% (inactive)
same,max response,[3]; measured here: cell count channel max response,1.63%
same,max response,[3]; measured here: lipid channel max response,13.6%
same,Potency,[4],inactive
same,Potency,[5],7.94 µM (active)
same,Potency,[6],inactive
same,Potency,[7],1.56 µM (active)
same,Potency,[8],7.94 µM (active)
same,Potency,[9],15.8 µM (active)
same,Potency,[10],89.1 µM (active)
same,Potency,[11],inactive
same,Potency,[12],inactive
same,Potency,[13],inactive
same,Potency,[14],inactive
same,Potency,[15],inactive
same,Potency,[16],inactive
same,outcome,[17],inactive
same,Potency,[18],inactive
same,Potency,[19],inactive
same,Potency,[20],inactive

# Reference: PubChem BioAssay (NCATS)
